Hits are enriched below; roughly 2.6% of the tested compounds scored in any of these assays.
HTT-AS promoter: activators of huntingtin-antisense promoter activity; HEK293 HTT-AS promoter firefly luciferase reporter, 24 h; response scale: percent change from vehicle, -100% = no light; actives 0.24% (n = 48,000); Potency, µM (series often up to 57.5 µM), inactives show at the highest dose activity change, positive = activation, usual class: activators; AID 1508624; note: nearly all actives have a fitted effect of over 55% in size
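HEK293 Fluc reporter, 2,500 cells/well, 24 h pre-culture; cpds up to 57.5 uM final, 24 h 37 degrees C; Dual-Glo, 10 min RT; normalized vehicle = 0%, zero RLU = -100%.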
HTT promoter inh: HTT promoter inhibition | Potency, µM (titrated, usually from 57.5 µM), without a hit: top-dose activity change, negative = inhibition, hits mostly inhibitors | actives 0.93% (n = 48,000) | HEK293 HTT promoter firefly luciferase reporter, 24 h; note: nearly all actives have a fitted effect of over 50% in size
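HEK293 cells carrying firefly luciferase reporters were seeded at 2,500 per well in Opti-MEM and cultured for 24 h. They were then treated with compounds at up to 57.5 uM final for 24 h at 37 degrees C before Dual-Glo luminescence readout.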
FH mod: Identification of activators of human fumarate hydratase by quantitative high-throughput screening. actives 0.22% (n = 54,000). Fumarate hydratase, mitochondrial (Homo sapiens), P07954. FH coupled MDH/diaphorase resazurin fluorescence, 15 min. Potency, µM (titrated, usually from 79.9 µM), for the others: at the top dose activity change, negative = inhibition, most hits filed as inhibitors; note: % is set by controls: 0 for no effect and ±100 for the full control effect; the screen sought activators but most active calls are inhibition curves; nearly all actives have a fitted effect of over 45% in size
NTMT1 inhibitor: blocks human N-terminal methyltransferase 1 activity; actives 2.5% (n = 59,000); NTMT1 MTase-Glo SAH luminescence, purified enzyme; Potency, µM (highest dose often 114 µM), for the others: at the top dose activity change, negative = inhibition, usual class: inhibitors; AID 1645870; Q9BV86;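 note: plate controls were DMSO vehicle for no effect and no enzyme for full effect; nearly all actives have a fitted effect of over 65% in size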
Target sequence (Q9BV86 whole entry, looked up): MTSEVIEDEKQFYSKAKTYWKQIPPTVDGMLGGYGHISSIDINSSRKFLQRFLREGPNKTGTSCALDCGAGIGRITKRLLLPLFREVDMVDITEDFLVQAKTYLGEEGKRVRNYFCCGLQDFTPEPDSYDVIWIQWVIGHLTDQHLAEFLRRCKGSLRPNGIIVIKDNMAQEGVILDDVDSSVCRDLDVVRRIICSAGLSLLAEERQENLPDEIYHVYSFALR
Active calls of the source: *; ! = repeats disagree; [ ] = another dose, or the depositor's remark. Calls come from the whole dose curve; as a rule, active = well fitted curve in the direction sought with a large enough effect; inconclusive = small, poorly fitted or top-dose-only effect, or another doubt; inactive = no such curve, though single readings can be large; an effect the other way counts as inactive or inconclusive. Potency is the fitted concentration of half-maximal effect.

Cc1ccc(NC(=O)c2cc(S(=O)(=O)NCCC3=CCCCC3)ccc2F)cc1F was read as HTT-AS promoter -89.8%, HTT promoter inh 11.2µM*, FH mod inconclusive and NTMT1 inhibitor 3.6%.
For Cc1cc(N[S+](=O)([O-])c2ccc3c(c2)CCC(=O)N3C)ccc1F the results were NTMT1 inhibitor 3.5%.
Screening O=C1CCCC2=C1C(c1[nH]ncc1Cl)NC(=NCc1cccnc1)N2 (configuration not stated) returned NTMT1 inhibitor 8.4%.
Screening CCOC(=O)c1cc(C)n(CC2CCC(C(=O)Nc3ccc(Cl)cc3)CC2)c1C (configuration not stated) returned HTT-AS promoter -92.5%, HTT promoter inh 3.98µM*, FH mod -10.4% and NTMT1 inhibitor 3.7%.
Screening COc1ccc(C2CC(=O)c3c([nH]c(C(=O)OC4CCCCCC4)c3C)C2)cc1OC (configuration not stated) returned HTT-AS promoter -31.1%, HTT promoter inh inconclusive, FH mod -21.6% and NTMT1 inhibitor 89.1µM*.
`COc1ccccc1-c1ccc(-c2cn(C(=O)N3CCCCC3Cc3ccccc3)nn2)cc1` (configuration not stated) gave FH mod -2.8% and NTMT1 inhibitor 24.2%[57.5 µM].
Screening CCOc1ccc(NC(=O)CN2CCSc3ccc(S(=O)(=O)N4CCCC4)cc32)cc1 returned HTT-AS promoter -38.8%, HTT promoter inh 25.1µM*, FH mod -19.8% and NTMT1 inhibitor -7.0%.
For CN1C(=O)c2ccccc2Sc2ccc(NC(=O)N3CCN(c4ccccc4)CC3)cc21 the results were HTT-AS promoter -61.8%, HTT promoter inh 25.1µM*, FH mod -17.7% and NTMT1 inhibitor 7.3%.
`COc1cccc(-c2nc(SCC(=O)Nc3ccc4c(c3)OCCO4)c(-c3ccccc3)[nH]2)c1` gave HTT-AS promoter -5.6%, HTT promoter inh inconclusive, FH mod 39.8µM* and NTMT1 inhibitor -0.5%.
Screening N#C/C(=C\c1ccc(O)c(O)c1)C(=O)Nc1ccccc1 returned FH mod 14.1µM*.
COCCOc1ccc2c(c1)ncn2-c1ccc2cccc(N3CCC(N)CC3)c2n1 was read as HTT-AS promoter -3.3%, HTT promoter inh inconclusive, FH mod -1.4% and NTMT1 inhibitor 35.5µM*!.
`CN(C)C(=O)COC(=O)Cc1ccc(OC(=O)c2ccc(N=C(N)N)cc2)cc1` gave HTT-AS promoter inconclusive, HTT promoter inh inconclusive, FH mod -10.0%[53.3 µM] and NTMT1 inhibitor inconclusive.
For O=C1Nc2ccc(I)cc2/C1=C/c1cc(Br)c(O)c(Br)c1 the results were FH mod 28.2µM* and NTMT1 inhibitor 3.55µM*.
Screening O=C(O)c1ccc(-n2cccc2/C=C2\SC(=O)N(Cc3ccccc3Cl)C2=O)cc1 returned NTMT1 inhibitor 50.1µM*.
Screening COc1cc(OC)c(/C=C2/C(=O)Nc3ccccc32)c(OC)c1 returned FH mod -22.7%[53.3 µM].
Cc1ccc(S(=O)(=O)Nc2ccc(Br)cc2C(=O)Nc2nc(-c3ccccc3)cs2)cc1 was read as NTMT1 inhibitor -15.1%.
`CCc1ccc(NC(=O)Cn2c(=O)oc3cc(S(=O)(=O)N4CCCCCC4)ccc32)cc1` gave HTT-AS promoter -48.8%, HTT promoter inh inconclusive, FH mod -11.3% and NTMT1 inhibitor -0.2%.
Screening COc1ccc2nc3cc(Cl)ccc3c(Nc3cc(CN4CCCC4)c(O)c(CN4CCCC4)c3)c2n1 returned HTT-AS promoter -6.2%, HTT promoter inh 8.8%, FH mod 0.4%[53.3 µM] and NTMT1 inhibitor inconclusive.
Cc1cc(C)c(S(=O)(=O)Nc2cc(-c3cn4ccccc4n3)ccc2C)cc1C was read as HTT-AS promoter -17.4%, HTT promoter inh inconclusive, FH mod -18.3% and NTMT1 inhibitor 1.6%.
For CCOC(=O)CC(NC(=O)CCc1c(C)nc2cc(-c3ccccc3)nn2c1C)c1ccc(C)cc1 (configuration not stated) the results were HTT-AS promoter -80.1%, HTT promoter inh 2.51µM*, FH mod -21.9% and NTMT1 inhibitor -1.3%.
`CC[C@]1(O)CC2CN(CCc3c([nH]c4ccccc34)[C@@](C(=O)OC)(c3cc4c(cc3OC)N(C)[C@H]3[C@@](O)(C(=O)OC)[C@H](OC(C)=O)[C@]5(CC)C=CCN6CC[C@]43[C@@H]65)C2)C1` (some centres not stated) gave FH mod -1.8% and NTMT1 inhibitor 44.7µM*!.
For NC(=O)Nc1cc(-c2ccc(CN3CCOCC3)cc2)sc1C(N)=O the results were HTT-AS promoter 21.7µM*, HTT promoter inh 24.1%, FH mod -0.4%[53.3 µM] and NTMT1 inhibitor -6.5%.
Screening CCOC(=O)CC(NC(=O)CCc1c(C)nc2c(-c3ccccc3)c(C)nn2c1C)c1ccc(C)cc1 (configuration not stated) returned HTT-AS promoter -45.5%, HTT promoter inh inconclusive, FH mod -28.7% and NTMT1 inhibitor -8.3%.
For Cn1c(SCc2ccc(F)cc2)nc2ccc(C(=O)NCc3ccc(F)cc3)cc21 the results were HTT-AS promoter -61.6%, HTT promoter inh 25.1µM*, FH mod -11.8% and NTMT1 inhibitor -2.0%.
For O=C(Cn1nc(-c2ccc(F)cc2)ccc1=O)NCCc1ccccc1 the results were NTMT1 inhibitor 79.4µM*.
O=c1[nH]nc2c3c(cccc13)NC(CN1Cc3ccccc3C1)=N2 was read as NTMT1 inhibitor 21.5%.
`Cc1noc(C)c1-c1ccc2ncnc(NCc3ccccc3F)c2c1` gave NTMT1 inhibitor -15.5%.
For O=Cc1ccc(O)c(O)c1O the results were HTT-AS promoter -2.0%, HTT promoter inh -8.2%, FH mod 15.5µM* and NTMT1 inhibitor 17.8µM*.
For Cc1ccc(NC(=O)/C(C#N)=C/c2ccc(C(C)C)cc2)cc1C the results were HTT-AS promoter -10.8%, HTT promoter inh -13.2%, FH mod -1.1% and NTMT1 inhibitor 27.5%.
`C/C=C1\[C@H](O[C@@H]2O[C@H](CO)[C@@H](O)[C@H](O)[C@H]2O)OC=C2C(=O)OCCc3ccc(O)c(c3)Oc3ccc(cc3)CCOC(=O)C[C@H]21` gave FH mod -9.7%[20.6 µM] and NTMT1 inhibitor 12.2%[12.6 µM].
